Data from PubChem BioAssay (Tox21).
Records with an inconclusive call do not appear. Active and inactive are the calls of the source. Unless noted, calls follow the shape of the dose curve; as a rule, active = well fitted curve in the direction sought with a large enough effect in the repeat runs; inconclusive = weak or mixed curves; inactive = no such curve, though single readings can be large; an effect the other way counts as inactive or inconclusive.

Assays:
[1] = qHTS RealTime-Glo MT Cell Viability Assay in HEK293 cells - 0 hour (AID 1224880); also: top concentration of the series differs between compounds; nearly all actives have a fitted effect of over 45% in size
Summary of the method: (§1)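 Viable HEK293 cells reduce a cell-permeant prosubstrate; the product diffuses out and is consumed by NanoLuc in the medium to give light. Compounds went in after a 5 h incubation and plates were read over the treatment course.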

[2] = A CellTox Green Cytotoxicity Assay to monitor cytotoxicity in HEK293 cells - 32 hour (AID 1224881); also: nearly all actives have a fitted effect of over 40% in size
Summary of the method: (§2)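 Fluorescence intensity, read at 0, 8, 16, 24, 32 and 40 h of compound treatment, reflected dye binding to DNA of dead HEK293 cells; compounds (23 nL, DMSO) were added 5 h after plating cells with reagent.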

[3] = A CellTox Green Cytotoxicity Assay to monitor cytotoxicity in HepG2 cells - 0 hour (AID 1224882); also: nearly all actives have a fitted effect of over 35% in size
Summary of the method: (§3)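 Using 1536-well format, dye-containing HepG2 suspension was seeded, allowed 5 h at 37 C/5% CO2, dosed by pintool with compounds, positive and negative controls, and imaged for fluorescence across 40 h.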

[4] = A CellTox Green Cytotoxicity Assay to monitor cytotoxicity in HepG2 cells - 32 hour (AID 1224883); also: nearly all actives have a fitted effect of over 50% in size
Summary of the method: as §3

[5] = A CellTox Green Cytotoxicity Assay to monitor cytotoxicity in HEK293 cells - 8 hour (AID 1224884); also: nearly all actives have a fitted effect of over 35% in size
Summary of the method: as §2

[6] = qHTS RealTime-Glo MT Cell Viability Assay in HepG2 cells - 16 hour (AID 1224885); also: nearly all actives have a fitted effect of over 50% in size
Summary of the method: (§4)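 Real-time, nonlytic viability: 600 HepG2 cells/well mixed with NanoLuc enzyme plus prosubstrate; 5 h settle, compound (DMSO) added by pintool; luminescence monitored over 40 h at 37 C.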

[7] = qHTS RealTime-Glo MT Cell Viability Assay in HEK293 cells - 24 hour (AID 1224886); also: top concentration of the series differs between compounds; nearly all actives have a fitted effect of over 50% in size
Summary of the method: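 Cells + reagent dispensed (600 cells/well, HEK293) → 5 h at 37 C/5% CO2 → 23 nL compound in DMSO pinned → 40 h at 37 C → luminescence read at 0, 8, 16, 24, 32, 40 h.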

[8] = qHTS RealTime-Glo MT Cell Viability Assay in HEK293 cells - 8 hour (AID 1224887); also: top concentration of the series differs between compounds; nearly all actives have a fitted effect of over 50% in size
Summary of the method: as §1

[9] = A CellTox Green Cytotoxicity Assay to monitor cytotoxicity in HEK293 cells - 16 hour (AID 1224888); also: nearly all actives have a fitted effect of over 35% in size
Summary of the method: as §2

[10] = qHTS RealTime-Glo MT Cell Viability Assay in HepG2 cells - 0 hour (AID 1224889); also: nearly all actives have a fitted effect of over 50% in size
Summary of the method: as §4

[11] = A CellTox Green Cytotoxicity Assay to monitor cytotoxicity in HepG2 cells - 8 hour (AID 1224890); also: nearly all actives have a fitted effect of over 45% in size
Summary of the method: as §3

[12] = qHTS assay to identify small molecule antagonists of the estrogen receptor alpha (ER-alpha) signaling pathway using the BG1 cell line in the presence of 0.1 nM 17-beta-estradiol - cell viability counter screen (AID 1259241); also: nearly all actives have a fitted effect of over 40% in size
Summary of the method: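 The cell line endogenously expresses full-length ER-alpha and carries four EREs driving luciferase. Cells are cultured 5 days hormone-free, treated 22 hr with compounds and 0.1 nM estradiol, then viability is read by fluorescence.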

[13] = qHTS assay to identify small molecule antagonists of the androgen receptor (AR) signaling pathway using the MDA cell line in the presence of 0.5 nM R1881 - cell viability counter screen (AID 1259242); also: nearly all actives have a fitted effect of over 45% in size
Summary of the method: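 Viability of MDA-kb2 cells was multiplexed with the luciferase AR readout; after 16 hr with compounds and R1881 at 0.5 nM final, CellTiter-Fluor fluorescence was recorded.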

[14] = target: Androgen receptor (Homo sapiens) (UniProt P10275); test: qHTS assay to identify small molecule antagonists of the androgen receptor (AR) signaling pathway using the MDA cell line in the presence of 0.5 nM R1881 (AID 1259243); also: nearly all actives have a fitted effect of over 50% in size
Chain of Androgen receptor (Homo sapiens) (P10275 whole entry, looked up): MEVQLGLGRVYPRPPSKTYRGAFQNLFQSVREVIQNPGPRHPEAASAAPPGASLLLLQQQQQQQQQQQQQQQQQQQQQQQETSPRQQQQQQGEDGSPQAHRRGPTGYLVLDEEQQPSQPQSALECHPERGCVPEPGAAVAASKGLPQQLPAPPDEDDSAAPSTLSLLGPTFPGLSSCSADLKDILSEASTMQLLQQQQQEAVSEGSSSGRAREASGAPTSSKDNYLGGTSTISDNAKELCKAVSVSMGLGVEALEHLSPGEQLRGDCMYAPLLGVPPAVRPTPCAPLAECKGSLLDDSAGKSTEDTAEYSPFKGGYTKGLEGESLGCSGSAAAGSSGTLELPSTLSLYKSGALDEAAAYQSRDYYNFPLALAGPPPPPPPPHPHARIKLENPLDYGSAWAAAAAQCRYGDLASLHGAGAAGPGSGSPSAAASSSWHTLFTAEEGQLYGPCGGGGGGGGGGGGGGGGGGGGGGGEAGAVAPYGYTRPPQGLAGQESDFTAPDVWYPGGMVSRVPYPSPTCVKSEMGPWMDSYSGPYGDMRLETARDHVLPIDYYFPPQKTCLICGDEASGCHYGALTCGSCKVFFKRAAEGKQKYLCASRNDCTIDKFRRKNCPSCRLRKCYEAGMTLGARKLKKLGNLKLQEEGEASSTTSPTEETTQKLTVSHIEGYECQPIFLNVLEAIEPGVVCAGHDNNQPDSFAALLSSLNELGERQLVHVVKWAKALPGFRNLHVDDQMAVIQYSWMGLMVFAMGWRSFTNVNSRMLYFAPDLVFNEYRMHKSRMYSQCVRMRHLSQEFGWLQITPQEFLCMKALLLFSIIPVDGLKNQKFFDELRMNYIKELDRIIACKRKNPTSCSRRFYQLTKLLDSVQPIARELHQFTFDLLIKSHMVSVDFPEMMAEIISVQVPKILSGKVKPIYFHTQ
Summary of the method: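 Reporter cells cultured without CO2 receive test chemicals, then 0.5 nM R1881 final; after 16 hr at 37C, ONE-Glo is added and light output recorded.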

[15] = qHTS assay to identify small molecule agonists of the sonic hedgehog signaling (Shh) pathway - cell viability counter screen (AID 1259366); also: nearly all actives have a fitted effect of over 50% in size
Summary of the method: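 Viability measured fluorometrically (CellTiter-Fluor, 1hr, 37C) in 3T3 Gli1-Luc reporter cells after 23hr compound exposure within a 24hr incubation at 37C/5% CO2.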

[16] = qHTS assay to identify small molecule antagonists of the sonic hedgehog signaling (Shh) pathway - cell viability counter screen (AID 1259367); also: nearly all actives have a fitted effect of over 55% in size
Summary of the method: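 After a 4 hr settling period, 3T3 Gli1-Luc cells were treated with DMSO-dissolved chemicals and conditioned medium, kept 24 hr at 37C in 5% CO2, and assayed for viability by CellTiter-Fluor fluorescence following 1 hr reagent incubation.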

[17] = target: Estrogen receptor (Homo sapiens) (UniProt P03372); test: qHTS assay to identify small molecule antagonists of the estrogen receptor alpha (ER-alpha) signaling pathway using the BG1 cell line in the presence of 0.1 nM 17-beta-estradiol (AID 1259244); also: nearly all actives have a fitted effect of over 50% in size
Chain of Estrogen receptor (Homo sapiens) (P03372 whole entry, looked up): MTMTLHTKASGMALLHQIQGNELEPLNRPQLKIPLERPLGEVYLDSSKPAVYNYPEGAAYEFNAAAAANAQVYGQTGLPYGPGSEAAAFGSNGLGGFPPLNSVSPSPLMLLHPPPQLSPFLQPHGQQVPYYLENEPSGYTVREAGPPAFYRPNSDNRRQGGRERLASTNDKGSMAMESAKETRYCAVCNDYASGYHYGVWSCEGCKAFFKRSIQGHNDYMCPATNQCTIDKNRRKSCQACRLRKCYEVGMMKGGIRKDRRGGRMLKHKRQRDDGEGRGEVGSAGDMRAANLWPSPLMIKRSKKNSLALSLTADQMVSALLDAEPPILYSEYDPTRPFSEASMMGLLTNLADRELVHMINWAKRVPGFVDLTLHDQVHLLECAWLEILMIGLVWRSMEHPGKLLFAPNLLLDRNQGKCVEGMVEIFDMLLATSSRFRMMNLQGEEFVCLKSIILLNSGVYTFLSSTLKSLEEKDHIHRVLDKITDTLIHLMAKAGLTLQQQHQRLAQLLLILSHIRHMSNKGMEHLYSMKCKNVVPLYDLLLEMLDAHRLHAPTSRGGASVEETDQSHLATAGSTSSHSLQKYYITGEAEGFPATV
Summary of the method: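 Estradiol at 0.1 nM (final) stimulates the endogenous ER-alpha of VM7Luc4E2 cells carrying an ERE-driven luciferase; compounds are co-incubated 22 h at 37C and luciferase output quantified by luminescence.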

[18] = qHTS assay to identify small molecule HDAC inhibitors (AID 1259364);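 also: wild-type HCT-116 cells with endogenous class I/II HDAC activity; top concentration of the series differs between compounds; nearly all actives have a fitted effect of over 45% in size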
Summary of the method: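 Read-out: luminescence of HDAC-Glo I/II reagent, 30 min RT, reflecting class I/II deacetylase activity in whole HCT-116 cells pre-exposed 2 h to DMSO-dissolved compounds.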

[19] = qHTS assay to identify small molecule HDAC inhibitors - cell viability counter screen (AID 1259365)
Summary of the method: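 Viability readout: CellTiter-Glo luminescence. Wild-type HCT-116 cells, 2hr compound treatment following overnight attachment at 37 C.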

[20] = qHTS assay to identify small molecule phospholipidosis (PLD) inducers (AID 1259344; active = well fitted curve in the direction sought with a large enough effect; an effect the other way counts as inactive or inconclusive)
Summary of the method: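 HepG2 cells grown on collagen I take up LipidTOX Red while exposed to compound for 24 h; after fixation they are imaged at 20x and pit metrics are extracted.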

Measured: Potency

O=C(O)c1ccncc1
inactive: [1] | [2] | [3] | [4] | [5] | [6] | [7] | [8] | [9] | [10] | [11] | [12] | [13] | [14] | [15] | [16]

CNc1ccccc1
inactive: [1] | [2] | [3] | [4] | [5] | [6] | [7] | [8] | [9] | [10] | [11] | [12] | [13] | [17] | [18] | [19] | [15] | [16]

C1=COCCC1
inactive: [1] | [2] | [3] | [4] | [5] | [6] | [7] | [8] | [9] | [10] | [11] | [12] | [13] | [17] | [18] | [19] | [15]

O=C(C1CCCCC1)N1CC(=O)N2CCCc3ccccc3C2C1 (configuration not stated)
inactive: [1] | [2] | [3] | [4] | [5] | [6] | [7] | [8] | [9] | [10] | [11] | [12] | [13] | [14] | [18] | [19] | [15] | [16]

C=CCCC
inactive: [1] | [2] | [3] | [4] | [5] | [6] | [7] | [8] | [9] | [10] | [11] | [12] | [13] | [17] | [18] | [19] | [15] | [16]

C=CC(=O)NC(C)(C)C
inactive: [1] | [2] | [3] | [4] | [5] | [6] | [7] | [8] | [9] | [10] | [11] | [12] | [13] | [17] | [18] | [19] | [15] | [16]

CCCC1CCCC(=O)O1 (configuration not stated)
inactive: [1] | [2] | [3] | [4] | [5] | [6] | [7] | [8] | [9] | [10] | [11] | [12] | [13] | [17] | [18] | [19] | [15] | [16]

O=C(O)CCc1nc2ccccc2[nH]1
inactive: [1] | [2] | [3] | [4] | [5] | [6] | [7] | [8] | [9] | [10] | [11] | [12] | [13] | [17] | [20] | [18] | [19] | [15] | [16]
